About 83,000 compounds went through this panel and 20% of them were active in at least one assay; those are over-represented in the sample as a whole.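 Cell lines were cultured in 96-well plates, exposed to a single compound concentration, and assessed for percent growth 48 hours later.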 Values without a mark were called inactive. Calls of active or inactive are those of the source. Rule for the calls: active = growth percent below 10; inactive = the rest.
These molecules were tested on MDA-MB-468 breast (assay: NCI-60 one-dose screen, 48 h (100 = growth as untreated, 0 = no growth, -100 = all killed)). Details: 10 µM unless noted.

SMILES | growth
CCOC(=S)Sc1ccc([N+](=O)[O-])cc1[N+](=O)[O-] | 52.7%
CCCCCC(=O)N(CCCC)CCCC | 97.8%
COc1cc2c(cc1O)CC[C@@H]1[C@@H]2CC[C@]2(C)[C@@H](OCCN(C)C)CC[C@@H]12 | 19.3%
Cc1cc(NC(=O)c2cnc(N3CCN(CCOCCOCCOCCOCCC(=O)N[C@H](C(=O)N4C[C@H](O)C[C@H]4C(=O)N[C@@H](C)c4ccc(-c5scnc5C)cc4)C(C)(C)C)CC3)cn2)c2ncccc2c1 | -57.9% (active)
C=CCOC1=CC(=O)c2ccccc2C1=O | 29.2%
O=C(CN1CCN(c2ccc(Cl)cc2)CC1)N1CCN(c2nnc(-c3ccc(Cl)cc3)c(-c3ccc(Cl)cc3)n2)CC1 | 87.5%
COC[C@@H](C)n1c(C2CCOCC2)nc2c1C1C=C(OC)C(c3c(C)noc3C)=CC1N=C2 (some centres not stated) | 32.4%
Cc1cc(C)c(S(=O)O)c(C)c1 | 106%
CC(C)[N+]1(C)C2CC[C@@H]1CC(OC(=O)C(CO)c1ccccc1)C2 (some centres not stated) | 109%
CCC(CC)N1C(=O)/C(=c2\sc3n(c2=O)NC2C(N=3)N(CC)C(=O)N2CC)c2ccccc21 (configuration not stated) | 79.9%
Cc1ccc(C2Oc3ccccc3C3CC(c4cccs4)=NN32)cc1 (configuration not stated) | 109%
N#C/C(=C\NC(=S)N=Nc1c(O)[nH]c2ccccc12)c1nc2ccccc2s1 | 79.8%
COc1cc2ncnc(Nc3ccc(OCc4cccc(F)c4)c(Cl)c3)c2cc1NC(=O)C1CCCC1 | -2.53% (active)
CCN(CC)c1ccc(/C=N/NC(=O)CSc2nc3ccccc3c(=O)n2Cc2ccc(S(N)(=O)=O)cc2)c(O)c1 | -11% (active)
C=CCn1c(SCC(=O)Nc2ccc(C(=O)/C=C/c3ccc(Cl)cc3)cc2)nnc1-c1c[nH]c2ccccc12 | 62.2%
O=C(/C=C/c1cccc(Cl)c1)c1ccc(O)c(CN2CCN(c3cc4c(cc3F)c(=O)c(C(=O)O)cn4C3CC3)CC2)c1 | 28.8%
CCOc1cc(\C=N/N=C(N)/C(N)=N\N=C/c2ccc(O)c(OCC)c2)ccc1O | 111%
O=c1oc2ccc(Cl)cc2c(=O)n1-c1ccc(F)cc1F | -4.5% (active)
CC(C)(C)c1cc(C(=O)N2CCC(C(=O)NCCN)CC2)cc(C(C)(C)C)c1 | 82.4%

SMILES | growth
C[N+](C)(C)CCOC(OCC[N+](C)(C)C)(c1ccccc1)c1ccccc1 | 128%
O=C(Nc1ccc(Br)c(Cl)c1)c1cc(F)ccc1O | -24.5% (active)
COC(=O)[C@]12CC[C@@H](C)[C@H](C)[C@@H]1C1=CC[C@@H]3[C@@]4(C)C(C=O)=C[C@@](C)(COC(=O)c5ccco5)[C@@H]4[C@H](O)C[C@@]3(C)[C@]1(C)CC2 | -12.1% (active)
Cc1oc(-c2ccccc2Cl)cc1C(=O)Nc1ccc(S(N)(=O)=O)cc1 | 109%
O=C(Nc1ccc(Oc2cccc(Cl)c2)c(Cl)c1)c1cccnn1 | 63.3%
S=CN1CCCCC1 | 93%
Cc1[nH]n(C(=O)c2ccncc2)c(=O)c1N=Nc1ccc(O)c(C(=O)O)c1 | 105%
CSc1nc2sc3c(c2c(=O)n1-c1ccc(C(C)C)cc1)CCC(=O)C3 | -16.5% (active)
CC(=O)c1ccc(Nc2nc(C(C)=O)c(C)s2)cc1 | 94.5%
CN1CCN(CCCOc2ccc3nc(Nc4ccc(F)c(F)c4)ccc3c2)CC1 | 9.52% (active)
Nc1ncnc2c1N=C(c1ccc(Cl)cc1)CC(c1cccc(Nc3ccnc4cc(Cl)ccc34)c1)N2 (configuration not stated) | 75%
CCOC(=O)c1ccoc1 | 95.7%
N#CC1C(C#N)C(C(=O)c2ccc(Br)cc2)N2c3ccccc3C=CC12 (configuration not stated) | -7.38% (active)
Cc1[nH]n(C(=O)c2ccncc2)c(=O)c1N=Nc1ccc(S(=O)(=O)Nc2ccncn2)cc1 | 103%
O=S(=O)(NCCNc1nccc(-c2c(-c3cccc(O)c3)nc3occn23)n1)c1ccc(Cl)cc1 | 97.9%
COc1ccc(Nc2nc(N)nc3c2CCc2occc2-3)cc1 | 101%
CN1CCN(CCNc2nc(-c3cccc(NS(=O)(=O)c4cccc5c(N(C)C)cccc45)c3)cs2)CC1 | 42.9%
Cc1ccccc1C(=O)c1ccccc1C(=O)O | 108%

— PubChem BioAssay (NCI)
